The supplement of paper PMC10037445
Whole data set: some 2,900 compounds, median “IRF Lucia reporter activity, fold change vs agonist alone” near 0.9, cut for the highest 2% near 2.8. The list comes from a sample in which the highest values are over-represented; it also holds similar structures and randomly drawn compounds.

Tests used:
[1] = system: RAW-Dual; assay: IRF Lucia reporter activity, fold change vs agonist alone; higher = enhanced IRF activity; details: library stock concentration (final ~1000-fold dilution): 10 mM; cytotoxicity flag (confluency mask): not cytotoxic; agonist: MPLA (TLR4) […]
In short: (§1)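 Reporter activity is given as fold change relative to agonist-alone wells. To measure it, 50 nL of library stock was pin-tooled onto RAW-Dual macrophages (50,000 cells/well, DMEM, 384-well plates), a PRR agonist followed 1 h later, and cells stayed at 37 °C, 5% CO2. Twenty hours on, supernatant was assayed for IRF (QuantiLuc luminescence) and NF-κB (QuantiBlue, 620 nm absorbance), and wells under 70% of agonist-control IncuCyte confluency in both mask sets were marked cytotoxic.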

[2] = system: RAW-Dual; assay: IRF Lucia reporter activity, fold change vs agonist alone; cytotoxicity flag (confluency mask): not cytotoxic; higher = enhanced IRF activity
In short: as §1

[3] = agonist: 3'3'-cGAMP (STING) 10 ug/mL

## Cc1ccc(Nc2nccc(N(C)c3ccc4c(C)n(C)nc4c3)n2)cc1S(N)(=O)=O.Cl
[1]
  IRF Lucia reporter activity: 0.646

## COc1ccc2cc(-c3[nH]c(-c4ccc(S(C)=O)cc4)nc3-c3ccncc3)ccc2c1 (stereo unspecified)
[1]
  IRF Lucia reporter activity: 0.798

## CCS(=O)(=O)O.COC(=O)c1ccc2c(c1)NC(=O)/C2=C(\Nc1ccc(N(C)C(=O)CN2CCN(C)CC2)cc1)c1ccccc1
[1]
  IRF Lucia reporter activity: 0.215

## N#Cc1cccc(-c2c[nH]c3ncnc(N4CCOCC4)c23)c1 (library stock concentration (final ~1000-fold dilution): 10 mM)
[2]; [3]
  IRF Lucia reporter activity: 0.11
[2]; agonist: LPS (TLR4) 0.1 ug/mL
  IRF Lucia reporter activity: 0.291

## Cc1ccc(Nc2nccc(N(C)c3ccc4c(C)n(C)nc4c3)n2)cc1S(N)(=O)=O.Cl (library stock concentration (final ~1000-fold dilution): 10 mM)
[2]; [3]
  IRF Lucia reporter activity: 0.0722
[2]; agonist: LPS (TLR4) 0.1 ug/mL
  IRF Lucia reporter activity: 0.446

## CCS(=O)(=O)O.COC(=O)c1ccc2c(c1)NC(=O)/C2=C(\Nc1ccc(N(C)C(=O)CN2CCN(C)CC2)cc1)c1ccccc1 (library stock concentration (final ~1000-fold dilution): 10 mM)
[2]; [3]
  IRF Lucia reporter activity: 0.0841
[2]; agonist: LPS (TLR4) 0.1 ug/mL
  IRF Lucia reporter activity: 0.246

## CN1CCC(CNc2ccc3ncc(-c4cccc(OC(F)(F)F)c4)n3n2)CC1 (library stock concentration (final ~1000-fold dilution): 10 mM)
[2]; [3]
  IRF Lucia reporter activity: 1.03
[2]; agonist: LPS (TLR4) 0.1 ug/mL
  IRF Lucia reporter activity: 0.089

## Cc1nnc(NC(=O)c2nc(S(=O)(=O)Cc3ccc(F)cc3)ncc2Cl)s1 (library stock concentration (final ~1000-fold dilution): 10 mM)
[2]; [3]
  IRF Lucia reporter activity: 0.0452
[2]; agonist: LPS (TLR4) 0.1 ug/mL
  IRF Lucia reporter activity: 0.308

## N#Cc1ccc2[nH]c(O)c(-c3ccc(CN4CCOCC4)cn3)c2c1
[1]
  IRF Lucia reporter activity: 1.01

## N#Cc1ccc(-c2c(-c3ncn[nH]3)sc(N3CCOCC3)c2C#N)c(F)c1 (library stock concentration (final ~1000-fold dilution): 10 mM)
[2]; [3]
  IRF Lucia reporter activity: 0.455
[2]; agonist: LPS (TLR4) 0.1 ug/mL
  IRF Lucia reporter activity: 10.2

## CN1CCC(COc2cnc(-c3cccc(Cn4nc(-c5cccc(C#N)c5)ccc4=O)c3)nc2)CC1 (library stock concentration (final ~1000-fold dilution): 10 mM)
[2]; [3]
  IRF Lucia reporter activity: 0.676
[2]; agonist: LPS (TLR4) 0.1 ug/mL
  IRF Lucia reporter activity: 3.96

## COc1ccc2cc(-c3[nH]c(-c4ccc(S(C)=O)cc4)nc3-c3ccncc3)ccc2c1 (stereo unspecified) (library stock concentration (final ~1000-fold dilution): 10 mM)
[2]; [3]
  IRF Lucia reporter activity: 0.0441
[2]; agonist: LPS (TLR4) 0.1 ug/mL
  IRF Lucia reporter activity: 0.466

## CC(C)=CCC[C@](C)(O[C@@H]1O[C@H](CO)[C@@H](O)C(O)[C@H]1O)[C@H]1CC[C@]2(C)[C@H]1[C@H](O)CC1[C@@]3(C)CC[C@H](O)C(C)(C)[C@@H]3[C@@H](O[C@@H]3O[C@H](CO)[C@@H](O)[C@H](O)[C@H]3O[C@@H]3O[C@@H](C)[C@H](O)[C@@H](O)[C@H]3O)C[C@]12C (stereo partly specified) (library stock concentration (final ~1000-fold dilution): 10 mM)
[2]; [3]
  IRF Lucia reporter activity: 1.16
[2]; agonist: LPS (TLR4) 0.1 ug/mL
  IRF Lucia reporter activity: 1.03

## CCCCCCCCCCCCCC(=S)NCCCCC(NC(=O)OCc1ccccc1)C(=O)Nc1ccccc1 (stereo unspecified) (library stock concentration (final ~1000-fold dilution): 10 mM)
[2]; [3]
  IRF Lucia reporter activity: 0.949
[2]; agonist: LPS (TLR4) 0.1 ug/mL
  IRF Lucia reporter activity: 1.09

## CN1CCC(COc2cnc(-c3cccc(Cn4nc(-c5cccc(C#N)c5)ccc4=O)c3)nc2)CC1
[1]
  IRF Lucia reporter activity: 1.37

## COC(=O)C(CC(C)C)NC(=O)c1ccc(NCC(N)CS)cc1-c1cccc2ccccc12.O=C(O)C(F)(F)F (stereo unspecified) (library stock concentration (final ~1000-fold dilution): 10 mM)
[2]; [3]
  IRF Lucia reporter activity: 0.0714
[2]; agonist: LPS (TLR4) 0.1 ug/mL
  IRF Lucia reporter activity: 0.736

## CN(C)CCOc1ccc(-c2nc(-c3ccncc3)c(-c3ccc4c(c3)CC/C4=N\O)[nH]2)cc1 (library stock concentration (final ~1000-fold dilution): 10 mM)
[2]; [3]
  IRF Lucia reporter activity: 0.992
[2]; agonist: LPS (TLR4) 0.1 ug/mL
  IRF Lucia reporter activity: 3.04

## CN(C)CCOc1ccc(-c2nc(-c3ccncc3)c(-c3ccc4c(c3)CC/C4=N\O)[nH]2)cc1
[1]
  IRF Lucia reporter activity: 1.04

## OCCn1cc(-c2ccc3c(c2)CC/C3=N\O)c(-c2ccncc2)n1 (library stock concentration (final ~1000-fold dilution): 10 mM)
[2]; [3]
  IRF Lucia reporter activity: 0.614
[2]; agonist: LPS (TLR4) 0.1 ug/mL
  IRF Lucia reporter activity: 0.658

## N#Cc1ccc2[nH]c(O)c(-c3ccc(CN4CCOCC4)cn3)c2c1 (library stock concentration (final ~1000-fold dilution): 10 mM)
[2]; [3]
  IRF Lucia reporter activity: 0.996
[2]; agonist: LPS (TLR4) 0.1 ug/mL
  IRF Lucia reporter activity: 0.903

## OCCn1cc(-c2ccc3c(c2)CC/C3=N\O)c(-c2ccncc2)n1
[1]
  IRF Lucia reporter activity: 0.784

## NC1C(O)OC(CO)C(O)C1O (stereo unspecified) (library stock concentration (final ~1000-fold dilution): 10 mM)
[2]; [3]
  IRF Lucia reporter activity: 0.143
[2]; agonist: LPS (TLR4) 0.1 ug/mL
  IRF Lucia reporter activity: 0.267

## COC(=O)C(CC(C)C)NC(=O)c1ccc(NCC(N)CS)cc1-c1cccc2ccccc12.O=C(O)C(F)(F)F (stereo unspecified)
[1]
  IRF Lucia reporter activity: 0.882

## CC(C)CCn1c(CN2CCN(C(=O)C3CC3)CC2)nc2c1c(=O)n(C)c(=O)n2C (library stock concentration (final ~1000-fold dilution): 10 mM)
[2]; [3]
  IRF Lucia reporter activity: 0.987
[2]; agonist: LPS (TLR4) 0.1 ug/mL
  IRF Lucia reporter activity: 0.989

## CN1CCC(CNc2ccc3ncc(-c4cccc(OC(F)(F)F)c4)n3n2)CC1
[1]
  IRF Lucia reporter activity: 1.07
